A selection: hits, their analogues and other compounds. The true share with any hit is near 4%.
Bst PK mod: alters activity of Bacillus stearothermophilus pyruvate kinase; 51,000 tested, 1.2% active; purified pyruvate kinase, luminescence ATP production; ribose 5-phosphate activator present at AC10; Potency, µM; in the data active = potency below about 11 µM; inconclusive = mostly about 12 µM to 25 µM;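 the screen sought inhibitors and activators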;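 also: scaled between full activation by ribose 5 phosphate and full inhibition by luteolin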
Luciferase inh: inhibitors of firefly luciferase | P08659 | purified firefly luciferase, luminescence, 8 min | Potency, µM (titrated, usually from 57.1 µM), for inactives: top-dose activity change, negative = inhibition, usual class: inhibitors | 72,000 tested, 2.2% active | AID 411; also: % is scaled to controls: 0 for no effect and ±100 for the full control effect; nearly all actives have a fitted effect of over 40% in size
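Titration-based qHTS; buffer 50 mM imidazole pH 7.2, 50 mM KCl, 7 mM MgCl2, 10 uM ATP, 0.01% Tween 20, 0.05% BSA; luciferase/luciferin detector mix added after compound; 8 min, ambient; luminescence.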
Caspase-7 inhib: caspase-7 (human) inhibition, allosteric or competitive | recombinant caspase-7, Ac-DEVD-AFC fluorescence rate | Potency, µM (top dose mostly 57.5 µM), for the others: top-dose activity change, negative = inhibition, most hits filed as inhibitors | 75,000 tested, 0.02% active; active = well fitted inhibition curve with a large enough effect in the main read-out, with a control signal flat, not every such curve was filed as active; inconclusive = small, poorly fitted or top-dose-only effect, or a change in a side signal; also: % of control where 0% means no effect
Tau fil binding: binds recombinant human tau filaments. P10636. recombinant tau filaments, thioflavin S fluorescence, 15 h; filaments grown with octadecylsulfate alongside compound. Potency, µM (series often up to 57.1 µM), without a hit: at the highest dose activity change, negative = inhibition. 71,000 tested, 2% active. AID 596;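 also: % is scaled to controls: 0 for no effect and ±100 for the full control effect; actives lower thioflavin S fluorescence by blocking filaments or displacing dye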
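His-tagged recombinant human tau (exons 2, 3 and 10 included), 1 uM, was induced to fibrillize by 30 uM sodium octadecylsulfate with compound present. After 15 h at 37 C, thioflavine S fluorescence (ex 450, em 510 nm) was read.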
Casp1 inh: blocks human caspase-1 allosterically or competitively; P29466; Caspase-1 enzyme, Ac-WEHD-AFC fluorogenic rate; Potency, µM (highest dose often 57.5 µM), for inactives: at the top dose activity change, negative = inhibition, actives largely listed as inhibitors; 75,000 tested, 0.03% active;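 also: plate controls were vehicle for no effect and no substrate for full effect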
Active calls of the source: *; i = inactive; ? = inconclusive; . = not tested or not shown; ! = not active in a repeat; [ ] = remark or other dose. Unless noted, calls follow the shape of the dose curve; as a rule, active = well fitted curve in the direction sought with a large enough effect; inconclusive = small, poorly fitted or top-dose-only effect, or another doubt; inactive = no such curve, though single readings can be large; an effect the other way counts as inactive or inconclusive. Potency is read from the fitted curve at half-maximal effect.

SMILES	Bst PK mod	Luciferase inh	Caspase-7 inhib	Tau fil binding	Casp1 inh
COc1ccc(C2c3c(oc4ccccc4c3=O)C(=O)N2c2ccc(C)cn2)cc1OC (centres undefined)	.	0%	-5%	6.3µM*	-3%
O=C1c2ccccc2S(=O)(=O)N1Cc1nc2ccccc2s1	.	?	2%	-9%	2%
O=C(c1ccco1)N1CCC[C@@]2(CCN(Cc3ccccc3)C2)C1	.	-1%[11.4 µM]	1%	3%	0%
CCCN=Cc1sc2ccc(OCC)cc2c1O	.	16µM*	-7%	16µM*	-7%
COCCn1c(=O)c(-c2ccc(Cl)cc2)nc2cncnc21	.	0%[11.4 µM]	?	29%	?
CC1=CC2C(CC1=O)C(C)=CCC2C(C)C (centres undefined)	.	.	2%	.	2%
CC(C)c1nc(SCC(=O)N2CCCC2)c2ccccc2n1	.	7.9µM*	-1%	29%	1%
Cc1cccc(/C=C\c2ccccc2)n1	.	7.9µM*	0%	?	2%
O=C(Nc1cccc2ncccc12)c1cc2ccccc2o1	>57	-15%	2%	-8%	-2%
COc1ccc(NC(=O)N2CC3(CCN(C(=O)c4cc(C(F)(F)F)cc(C(F)(F)F)c4)CC3)C2)cc1	.	1%[11.4 µM]	-7%	-7%	-3%
Clc1ccc(OCCn2ccnc2)c2ccccc12	.	1%	2%	14%	-1%
Clc1ccc(-n2ncc3c(NCCCn4ccnc4)ncnc32)cc1	?	-7%[25.5 µM]	.	.	.
O=[N+]([O-])/C=C\c1cc2ccccc2[nH]1	.	0%[11.4 µM]	1%[11.5 µM]	-9%[11.4 µM]	-1%[11.5 µM]
CS(=O)(=O)N1CCC2(CC1)CN(C(=O)Nc1cccc(F)c1)C2	.	0%[11.4 µM]	-1%	13µM*	0%
COc1nc(Nc2nc3ccccc3c(=O)[nH]2)nc2ccc(C)cc12	.	2%	0%	i[11.4 µM]	-1%
O=C(Nc1ccc2nsnc2c1)c1cccs1	>57	-4%	-26%	-23%	?
COc1ccc(Nc2nc3ccccc3nc2C)cc1	.	-9%	0%	20µM*	-1%
Cc1cnc(CNc2nc(-c3ccccc3Cl)nc3ccccc23)cn1	.	-4%[2.29 µM]	-4%	-4%	-3%
Fc1cccc2sc(Nc3nnc(-c4ccccc4)o3)nc12	i	13µM*	-6%	-1%	-4%
c1ccc(-c2cccc(N3CC[C@@]4(CCCNC4)C3)c2)cc1	.	-15%[11.4 µM]	-3%	13µM*	-2%
Cc1cc(N2CCOCC2)nc2ccc(NC(=O)CCC(=O)N3CCCC(C)C3)cc12 (centres undefined)	.	25µM*	-4%	-5%	-5%
CCCn1nnc(NC(=O)c2ccc(OCC)c(Cl)c2)n1	>57	-1%	-1%	14%	1%
COc1cccc(-c2nc(-c3ccccc3)no2)c1	9*	10µM*	1%	3%	-2%
CCCCCCC(=O)N1CCC(c2nc3c(nnn3Cc3ccccc3Cl)c(=O)[nH]2)CC1	>57	-6%	13µM*	68%	-4%
Cc1nn2c(-c3ccc(Cl)cc3)nnc2s1	?	-2%[25.5 µM]	.	.	.
SMILES	Bst PK mod	Luciferase inh	Caspase-7 inhib	Tau fil binding	Casp1 inh
COc1ccc(Nc2ccc3c(c2)=NC2(CCCCC2)[N+]=3[O-])cc1	.	?	-3%	16µM*	-10%
C[N+]1(C)CCc2cc3c(cc2[C@@H]1[C@@H]1C(=O)Oc2c1ccc1c2OCO1)OCO3	.	0%	-24%	39%	?
Cc1c(/C(O)=C2/C(=O)C(=O)N(CCN3CCOCC3)C2c2cccs2)cnn1-c1ccccc1 (centres undefined)	.	13µM*	-1%	19%	-1%
CC(=O)NCCNc1ncnc2ccc(-c3ccccc3C(F)(F)F)cc12	.	-1%[2.29 µM]	-3%	3%	0%
C[C@H]1C[C@@H]2[C@@H]([C@@H](O)C[C@@]3(C)[C@H]2CC[C@]3(O)C(=O)CO)[C@@]2(C)C=CC(=O)C=C12	.	6%[25.5 µM]	0%[25.7 µM]	4%[25.6 µM]	1%[25.7 µM]
CC(=O)Nc1ccc(S(=O)(=O)N2CCN(C(=O)N3CCOCC3)CC2)cc1	3.2*	0%	0%	8%	0%
CCOC(=O)c1sc(NC(=O)c2ccco2)nc1C	.	-7%	-1%	17%	-1%
COC(=O)CC1C(C)(C)C2(O)OC34CC2C(=O)[C@@]1(C)C3CC[C@]1(C)C4=CC(=O)OC1c1ccoc1 (some centres undefined)	.	.	3%	.	2%
COCCCNc1ncnc2nc[nH]c12	.	6.3µM*	1%	120%	4%
Cn1c(SCC(=O)Nc2ccc(N3CCOCC3)c(Cl)c2)nnc1-c1ccccc1	>57	-1%	-1%	10µM*	-3%
CCn1c(Cc2ccccc2)nnc1SCC(=O)Nc1ccc(N2CCOCC2)c(Cl)c1	.	?	0%	5%	-1%
CCOC(=O)c1c(NC(=O)c2ccco2)sc2c1CCCCC2	.	-10%	-26%	98%	-13%
O=C(c1cccc(F)c1)N1CCC2(CC1)CCN(C(c1ccccc1)c1ccccc1)CC2	.	2%[11.4 µM]	-2%	2%	-4%
CCc1nn2cc(-c3ccccc3)nc2s1	2.4*	1.6µM*	0%	-3%	-2%
CCOC(=O)CNc1ncnc2nc[nH]c12	.	10µM*	3%	7%	4%
COc1ccc(-c2noc(-c3ccc(Cl)cc3)n2)cc1	5.4*	?	1%	17%	-1%
O=C(Oc1cccnc1)c1ccco1	>26	0%[25.5 µM]	.	.	.
Cc1cc(NC(=O)c2ccco2)ncc1NC(=O)CCc1ccccc1	>57	-7%	8%	10%	-1%
COC(=O)c1c(-c2cccnc2)csc1NC(=O)c1cc(C)on1	?	13µM*	-8%	2%	-7%
Cc1noc(C)c1-c1cncnc1Nc1ccccc1	.	1%[2.29 µM]	0%	-8%	0%
COc1ccccc1CN1CC[C@@]2(CCCN(S(C)(=O)=O)C2)C1	.	0%[11.4 µM]	1%	0%	-2%
CCOc1ccc(/C(=N\O)C(C)NO)cc1 (centres undefined)	.	2%	-2%	6%	-1%
Cn1c(=O)c(-c2ccccc2)nc2cnc(N3CCOCC3)nc21	.	1%[11.4 µM]	?	153%	.
CCNc1nc(CC)nc2c1oc1ccccc12	5*	-3%	-2%	4%	0%
CCCNC(=O)c1c(N)n(-c2cccc(OC)c2)c2nc3ccccc3nc12	>57	0%	?	12%	.
SMILES	Bst PK mod	Luciferase inh	Caspase-7 inhib	Tau fil binding	Casp1 inh
Cn1c(=O)c2ncn(CC(=O)Nc3ccc4c5c(cccc35)CC4)c2n(C)c1=O	i	-3%	-2%	13µM*	-3%
COc1ccc(/C=C\C(=O)Nc2ccccc2C(=O)O)cc1OC	.	32µM*!	5%	-17%	-1%
CC(=O)N1CCN(c2ccc(OCC3CO[C@@](Cn4ccnc4)(c4ccc(Cl)cc4Cl)O3)cc2)CC1 (some centres undefined)	.	.	-7%	.	-2%
O=S(=O)(c1ccccc1)N1CCC2(CCN(Cc3ccncc3)CC2)CC1	.	-2%[11.4 µM]	0%	8%	-3%
Cc1cccn2cc(-c3ccc(F)cc3)nc12	.	7.9µM*	-1%	1%	-1%
Nc1ncnc2c1ncn2[C@H]1O[C@@H](CO)[C@@H](O)[C@H]1N	.	0%[11.4 µM]	1%[11.5 µM]	5%[11.4 µM]	1%[11.5 µM]
CCC(=O)OCC(=O)c1c(N)n(Cc2ccccc2)c(=O)n(C)c1=O	>57	4%	-1%	13%	0%
CCOC(=O)CCN1C(=O)[C@H]2[C@H]3[C@H](O)[C@H](O)C/C(=N/OCc4ccccc4)[C@@H]3CC[C@@H]2C1=O	.	-1%[11.4 µM]	2%[11.5 µM]	.	-2%[11.5 µM]

Screening data as filed in PubChem.
